# Measurements as given in PubChem BioAssay (NCATS).
# Results filed as inconclusive are left out. Unmarked numbers belong to inactive results. The source made the active and inactive calls. Calls come from the whole dose curve; as a rule, active = well fitted curve in the direction sought with a large enough effect; inconclusive = small, poorly fitted or top-dose-only effect, or another doubt; inactive = no such curve, though single readings can be large; an effect the other way counts as inactive or inconclusive.
# Target: Cytochrome P450 3A7 (Homo sapiens) (UniProt P24462)
# Sequence (P24462 whole entry, looked up): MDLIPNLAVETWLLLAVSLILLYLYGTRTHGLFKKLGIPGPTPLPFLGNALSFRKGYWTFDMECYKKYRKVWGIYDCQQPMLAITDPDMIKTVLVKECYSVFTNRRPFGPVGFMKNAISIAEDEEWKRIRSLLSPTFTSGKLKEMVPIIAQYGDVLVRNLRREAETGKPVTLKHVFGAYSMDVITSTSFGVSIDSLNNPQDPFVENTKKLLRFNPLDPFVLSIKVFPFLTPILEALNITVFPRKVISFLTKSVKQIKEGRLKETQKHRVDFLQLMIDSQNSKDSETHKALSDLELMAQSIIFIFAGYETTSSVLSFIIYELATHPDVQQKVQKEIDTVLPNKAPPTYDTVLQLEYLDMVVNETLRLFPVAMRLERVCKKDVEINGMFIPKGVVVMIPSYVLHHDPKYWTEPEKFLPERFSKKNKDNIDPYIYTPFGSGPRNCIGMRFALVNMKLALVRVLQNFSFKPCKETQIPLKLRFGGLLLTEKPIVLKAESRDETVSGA
# Test: Cytochrome P450 family 3 subfamily A member 7 (CYP3A7) small molecule antagonists: luciferase biochemical qHTS assay (AID 1963596); note: % is set by controls: 0 for no effect and ±100 for the full control effect
# Details: P450-Glo CYP3A7 enzyme luminescence, 1 h; series mostly up to 57.4 µM; activity change, negative = inhibition: at the top concentration
# How it was run: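 Luminescence from luciferin released by CYP3A7 from a proluciferin substrate, read 20 min after detection reagent. Compound and enzyme-substrate mix sat 10 min before NADPH regeneration solution; reaction ran 1 h at room temperature.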
# Note: nearly all actives have a fitted effect of over 40% in size.
SMILES,"activity change, negative = inhibition [%]",Potency
CO/N=C(/C(=O)N[C@@H]1C(=O)N2C(C(=O)O)=C(Cn3nnc(C)n3)CS[C@H]12)c1csc(N)n1,-6,
CNc1nc(C)nc(N[C@H]2CCC[C@@H](C(=O)NCc3ccc(C#N)cc3C(F)(F)F)C2)n1,4.59,
Nc1nc(N)c2nc(-c3ccccc3)c(N)nc2n1,-9.86,
Oc1c(I)cc(I)c2cccnc12,,inactive
Cl/C(=C\n1cncn1)c1ccc(Cl)cc1Cl,-12.3,
O=C(O)CCc1nc2ccccc2[nH]1,1.78,
O=C(O)P(=O)(O)O,1.75,
C[C@H](CN1CCCC1)C(=O)c1ccc(C(F)(F)F)cc1,1.26,
CC(C)(C)C(=O)NCCCC(=O)O,2.27,
O=C(NCC(=O)N1CC[C@H](NC2CCC(O)(c3ccc(-c4ncccn4)cn3)CC2)C1)c1cccc(C(F)(F)F)c1 (stereo not given in full),-18.4,
CC1CC(OC(=O)C(O)c2ccccc2)CC(C)(C)N1C (stereo not given),2.46,
O=c1[nH]c(=O)n([C@H]2O[C@H](CO)[C@@H](O)[C@@H]2O)cc1/C=C\Br,-7.65,
CCNCc1nc2c(N)nc3ccccc3c2n1CC(C)(C)O,7.02,

# Test system: not listed separately
# Test: Viability qHTS for spleen associated tyrosine kinase inhibitor (SYKi) naive MV4-11 cells (AID 1963823); note: potency is the fitted concentration of half-maximal effect
# Details: MV4-11 AML viability, CellTiter-Glo luminescence, 72 h; series mostly up to 45 µM; viability (% of control): at the top concentration
# How it was run: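 Luminescence from CellTiter-Glo, developed 10 min at room temperature, gave viability of MV4-11 cells never exposed to SYK inhibitor. Cells (500/well) had been incubated with compounds for 72 hr under standard culture conditions.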
SMILES,Potency,viability (% of control)
CC[C@H](C)/C=C(C)/C=C/C1=CC2=C(Cl)C(=O)[C@](C)(O)[C@H](OC(C)=O)[C@H]2CO1,12.8 µM (active),
CC(C)(O)c1ccc2c(c1)C(=O)C[C@H]1[C@](C)(C(=O)O)CCC[C@]21C,,73%
COc1ccc2c(c1)C[C@H](C(=O)Nc1ccc(-c3cn[nH]c3)cc1OCCN(C)C)CO2,0.651 µM (active),
COc1ccc(CNCc2cccc3ccccc23)cc1,,57.1%
c1ccc2c(Nc3nnc(-c4ccncc4)s3)cccc2c1,,59.5%
C#C[C@]1(O)CC[C@H]2[C@@H]3CCC4=CC(=O)CC[C@@H]4[C@H]3CC[C@@]21C,,65.7%
COc1cc([C@H]2OC[C@]3(OC(C)=O)[C@@H](c4ccc(O[C@@H]5O[C@H](CO)[C@@H](O)[C@H](O)[C@H]5O)c(OC)c4)OC[C@H]23)ccc1O,,80.8% [at 17.3 µM]
CC[C@@H](O)C[C@@H]1C(C)=C[C@@H]2CCCC[C@@H]2[C@@]1(C)C(=O)O,,71%
COC(=O)C1=CO[C@@H](O[C@@H]2O[C@H](CO)[C@@H](O)[C@H](O)[C@H]2O)[C@H]2[C@@H]1CC(OC)O[C@@H]2C (stereo not given in full),,98.3% [at 17.3 µM]
O=C1NC(Cc2c[nH]c3ccccc23)C(=O)NC1Cc1cnc[nH]1 (stereo not given),,68.3%
C/C=C(\C)C(=O)OCC1OC(OC2OC(CO)C(O)C(O)C2O)C(O)C(O)C1O (stereo not given),,81.1% [at 17.3 µM]
CC1(C)CC[C@]2(C(=O)O)[C@H](O)C[C@]3(C)C(=CCC4[C@@]5(C)CC[C@H](O[C@@H]6O[C@H](CO[C@@H]7OC[C@H](O)[C@H](O)[C@H]7O[C@@H]7OC[C@H](O)[C@H](O)[C@H]7O)[C@@H](O)[C@H](O)[C@H]6O)C(C)(C)C5CC[C@]43C)[C@@H]2C1 (stereo not given in full),,57.5% [at 9.25 µM]
CC(CC12CCCN1C(=O)C1CCCN1C2=O)OC(N)=O (stereo not given),,77.8%
N#CCC(C1CCCC1)n1cc(-c2ncnc3[nH]ccc23)cn1 (stereo not given),10.3 µM (active),
CC1OC(OC2C(OC3C(O[C@H]4CC[C@@]5(C)C(CC[C@]6(C)C5C(=O)CC5=C7CC(C)(C)CC(O)[C@]7(C)CC[C@]56C)C4(C)C)OC(C(=O)O)C(O)C3O)OCC(O)C2O)C(O)C(O)C1O (stereo not given in full),,77.2% [at 9.25 µM]
Cc1csc(N(C(=O)CSc2ccc(-c3ccccc3)nn2)C2CC2)n1,,75.7%
CC(=O)C=C=C1C(C)(C)CC(O)CC1(C)O[C@@H]1O[C@H](CO[C@H]2OC[C@](O)(CO)[C@H]2O)[C@@H](O)[C@H](O)[C@H]1O (stereo not given in full),,42% [at 17.3 µM]
O=S1(=O)CCN(Cc2cc(NCC3CCOCC3)c3[nH]c(-c4ccccc4)cc3c2)CC1,,3.26%
CC(C)=CCC/C(C)=C/Cc1ccc(O)c(C2OC(=O)c3cc(C(=O)O)cc(O)c32)c1O (stereo not given),,34.4% [at 17.3 µM]
CCOC(=O)C1=CCCCC1S(=O)(=O)Nc1ccc(F)cc1Cl (stereo not given),20.9 µM (active),
O=C(O)CC1CC(c2ccccc2)=NO1 (stereo not given),,41% [at 17.3 µM]
C[C@H](O)[C@H](O)/C=C/c1cccc(O)c1CO,,100%
O=C1NC(=O)C(c2c[nH]c3ccccc23)=C1c1c[nH]c2ccccc12,1.86 µM (active),
CCC1OC(=O)C(C)CC(C)C(=O)/C(C)=C/C(C)C(=O)/C=C/C1(C)O (stereo not given),,68.1%
CC1CC(=O)C2C(O)(C1)CC(O)C13OC1c1c(O)cccc1C(=O)C23O (stereo not given),14.3 µM (active),
C=C1C[C@]23C[C@H]1[C@@H](O)C[C@H]2[C@@]12C=C[C@H](O)[C@@](C)(C(=O)O1)[C@H]2[C@@H]3C(=O)O,,84.4%
C=C1CC[C@@]2(OC1)O[C@H]1CC3C4CC=C5C[C@@H](O[C@@H]6O[C@@H](C)[C@H](O)[C@@H](O)[C@H]6O)C[C@@H](O[C@@H]6O[C@H](C)[C@H](O)[C@H](O)[C@H]6O[C@@H]6O[C@@H](C)[C@H](O)[C@@H](O)[C@H]6O)[C@]5(C)C4CC[C@]3(C)[C@H]1[C@@H]2C (stereo not given in full),,70.4% [at 9.25 µM]
